Experiment [1] in a line: NCI Yeast Anticancer Drug Screen. Data for the rad50 strain (AID 155).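 Further: 0% = growth of vehicle-only cultures of the same strain.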 To be noted: S. cerevisiae rad50 strain growth inhibition, hits give high values. A digest of the protocol: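 Compounds were tested on a yeast strain with an engineered DNA damage repair alteration; the reported value is growth inhibition normalised to vehicle treatment.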
Experiment [2] in a line: NCI Yeast Anticancer Drug Screen. Data for the mec2-1 strain (AID 157). The note with it: S. cerevisiae mec2-1 strain, hits give high values. Put shortly: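 Cells of the genetically defined mec2-1 yeast strain are incubated with test compound. Inhibition of growth is calculated against vehicle-treated controls.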
A short description of experiment [3]: NCI Yeast Anticancer Drug Screen. Data for the sgs1 mgt1 strain (AID 161).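 Further: 0% = growth of cultures given vehicle only.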 The note with it: S. cerevisiae sgs1 mgt1 strain, hits give high values. A digest of the protocol: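 Mutant yeast exposed to compound; growth scored against vehicle-only wells.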
Experiment [4] in a line: NCI Yeast Anticancer Drug Screen. Data for the cln2 rad14 strain (AID 165).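 Further: 0% = growth equal to vehicle treated cultures.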 To be noted: S. cerevisiae cln2 rad14 strain, hits give high values. Put shortly: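 The screen exposed genetically defined yeast (cln2 rad14) to test compounds and scored growth inhibition relative to vehicle-treated controls.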
The nature of experiment [5]: NCI Yeast Anticancer Drug Screen. Data for the bub3 strain (AID 167). The note with it: S. cerevisiae bub3 mutant strain, hits give high values. A digest of the protocol:
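Growth of a checkpoint-deficient yeast mutant is measured after compound exposure. Values represent inhibition relative to vehicle.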

A short description of experiment [6]: NCI Yeast Anticancer Drug Screen. Data for the mlh1 rad18 strain (AID 175). To be noted: S. cerevisiae mlh1 rad18 strain growth inhibition, hits give high values. Put shortly:
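Compound-treated yeast growth, normalised to vehicle controls. Strain bears defined DNA repair mutations.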

Setting [7] is: at 5.0 µM (retest, dose inferred, filed as 0.5).
Setting [8] is: at 50.0 µM (retest, dose inferred, filed as 5.0).

SMILES strings stand for the structures. This is part of a sample that, as a whole, favours compounds with a hit. Of some 79,000 tested, about 15% had one in any assay. Values without a mark were called inactive. Activity calls are given as the source filed them. No stated cut-off is given here; in the data, active means growth inhibition above about 70%; inactive means the rest.

For the molecule `O=C1C=CC2=Nc3ccccc3CCC2=C1`, the growth inhibition in experiment [1] (setting [7]) was -151%; in experiment [1] (setting [8]), 95% (active); in experiment [1] (at 50.0 µM), 90% (active); in experiment [2] (setting [7]), -57%; in experiment [2] (setting [8]), 95% (active); in experiment [2] (at 50.0 µM) it was 99% (active). Besides, the growth inhibition in experiment [3] (setting [7]) was -63%; in experiment [3] (setting [8]), 95% (active); in experiment [3] (at 50.0 µM), 87.7% (active); in experiment [4] (setting [7]) it was -52%; in experiment [4] (setting [8]), 86% (active); in experiment [4] (at 50.0 µM), 88.9% (active). The growth inhibition in experiment [5] (setting [7]) was -67%; in experiment [5] (setting [8]), 97% (active); in experiment [5] (at 50.0 µM), 98.8% (active); in experiment [6] (setting [7]), -115%; in experiment [6] (setting [8]), 97% (active); in experiment [6] (at 50.0 µM) it was 95.1% (active).
As for `O=C1C(c2c[nH]c3ccc(Br)cc23)=Nc2ccc(Br)cc21`, the growth inhibition in experiment [1] (setting [7]) is -1%; in experiment [1] (setting [8]) it was 2%; in experiment [1] (at 50.0 µM) it was 88% (active); in experiment [2] (setting [7]), 3%; in experiment [2] (setting [8]), 21%; in experiment [2] (at 50.0 µM), 75.8% (active). In addition, the growth inhibition in experiment [3] (setting [7]) was -20%; in experiment [3] (setting [8]) it was -32%; in experiment [3] (at 50.0 µM), 85.5% (active); in experiment [4] (setting [7]), -6%; in experiment [4] (setting [8]), -18%; in experiment [4] (at 50.0 µM), 88.8% (active). For the same molecule, the growth inhibition was -4% in experiment [5] (setting [7]); -2% in experiment [5] (setting [8]); 82.2% (active) in experiment [5] (at 50.0 µM); 7% in experiment [6] (setting [7]); 25% in experiment [6] (setting [8]); 73.4% (active) in experiment [6] (at 50.0 µM).
`O=S(=O)(O)c1ccc(O)c2cc(Nc3ccccc3)ccc12`: the growth inhibition was -3% in experiment [1] (setting [7]); -26% in experiment [1] (setting [8]); 44% in experiment [1] (at 50.0 µM); -3% in experiment [2] (setting [7]); -29% in experiment [2] (setting [8]); 20.9% in experiment [2] (at 50.0 µM). For the same molecule, the growth inhibition in experiment [3] (setting [7]) was -4%; in experiment [3] (setting [8]), -31%; in experiment [3] (at 50.0 µM) it was 26.2%; in experiment [4] (setting [7]) it was 2%; in experiment [4] (setting [8]), -37%; in experiment [4] (at 50.0 µM), -28.6%. The growth inhibition was 2% in experiment [5] (setting [7]); -25% in experiment [5] (setting [8]); 11.6% in experiment [5] (at 50.0 µM); 3% in experiment [6] (setting [7]); -23% in experiment [6] (setting [8]); 25.5% in experiment [6] (at 50.0 µM).
As to `CN(C)CCNc1ccc(O)c2sc3ccccc3c(=O)c12`, the growth inhibition in experiment [1] (setting [7]) is 0%; in experiment [1] (setting [8]), 82% (active); in experiment [1] (at 50.0 µM), 81.8% (active); in experiment [2] (setting [7]) it was -6%; in experiment [2] (setting [8]), 56%; in experiment [2] (at 50.0 µM), 42.8%. Moreover, the growth inhibition is -7% in experiment [3] (setting [7]); 70% (active) in experiment [3] (setting [8]); 48.1% in experiment [3] (at 50.0 µM); -7% in experiment [4] (setting [7]); 19% in experiment [4] (setting [8]); 30.6% in experiment [4] (at 50.0 µM). In addition, the growth inhibition in experiment [5] (setting [7]) was -9%; in experiment [5] (setting [8]), 3%; in experiment [5] (at 50.0 µM), 33.4%; in experiment [6] (setting [7]) it was -5%; in experiment [6] (setting [8]), 81% (active); in experiment [6] (at 50.0 µM), 51%.
As to `COc1ccc(Cc2ccc(N)cc2)cc1`, the growth inhibition was -149% in experiment [1] (setting [7]); 78% (active) in experiment [1] (setting [8]); 92.2% (active) in experiment [1] (at 50.0 µM); -52% in experiment [2] (setting [7]); 68% in experiment [2] (setting [8]); 86.7% (active) in experiment [2] (at 50.0 µM). In addition, the growth inhibition in experiment [3] (setting [7]) was -68%; in experiment [3] (setting [8]), 85% (active); in experiment [3] (at 50.0 µM) it was 89.5% (active); in experiment [4] (setting [7]) it was -61%; in experiment [4] (setting [8]), 91% (active); in experiment [4] (at 50.0 µM), 87.8% (active). Besides, the growth inhibition is -66% in experiment [5] (setting [7]); 76% (active) in experiment [5] (setting [8]); 91.1% (active) in experiment [5] (at 50.0 µM); -132% in experiment [6] (setting [7]); 86% (active) in experiment [6] (setting [8]); 96.8% (active) in experiment [6] (at 50.0 µM).
Consider `CS(=O)(=O)OC1COC2C(I)COC12` (configuration not stated), for which the growth inhibition in experiment [1] (setting [7]) is -1%; in experiment [1] (setting [8]) it was 55%; in experiment [1] (at 50.0 µM), 7.85%; in experiment [2] (setting [7]) it was 3%; in experiment [2] (setting [8]), 58%; in experiment [2] (at 50.0 µM), -11.8%. For the same molecule, the growth inhibition in experiment [3] (setting [7]) was -1%; in experiment [3] (setting [8]), 83% (active); in experiment [3] (at 50.0 µM), 1.85%; in experiment [4] (setting [7]) it was 5%; in experiment [4] (setting [8]) it was 30%; in experiment [4] (at 50.0 µM), 13.7%. Also, the growth inhibition is -1% in experiment [5] (setting [7]); 83% (active) in experiment [5] (setting [8]); 77.3% (active) in experiment [5] (at 50.0 µM); 2% in experiment [6] (setting [7]); 84% (active) in experiment [6] (setting [8]); 19.9% in experiment [6] (at 50.0 µM).
For `CCCCN(CCCC)Cc1cc(Nc2c3ccc(Cl)cc3nc3ccc(OC)cc23)ccc1O`, the growth inhibition in experiment [1] (setting [7]) is 4%; in experiment [1] (setting [8]), 91% (active); in experiment [1] (at 50.0 µM) it was 79.2% (active); in experiment [2] (setting [7]), 10%; in experiment [2] (setting [8]) it was 56%; in experiment [2] (at 50.0 µM) it was 86.7% (active). Further, the growth inhibition was -19% in experiment [3] (setting [7]); 95% (active) in experiment [3] (setting [8]); 75.4% (active) in experiment [3] (at 50.0 µM); -4% in experiment [4] (setting [7]); 23% in experiment [4] (setting [8]); 89.5% (active) in experiment [4] (at 50.0 µM). Further, the growth inhibition in experiment [5] (setting [7]) is -3%; in experiment [5] (setting [8]), 36%; in experiment [5] (at 50.0 µM) it was 58.4%; in experiment [6] (setting [7]) it was 7%; in experiment [6] (setting [8]), 79% (active); in experiment [6] (at 50.0 µM), 98.1% (active).
On to `CSc1nc(=S)c2[nH]c(C)nc2[nH]1`, for which the growth inhibition in experiment [1] (setting [7]) is 0%; in experiment [1] (setting [8]) it was 4%; in experiment [1] (at 50.0 µM), 93.3% (active); in experiment [2] (setting [7]), -2%; in experiment [2] (setting [8]) it was -3%; in experiment [2] (at 50.0 µM), 99.6% (active). For the same molecule, the growth inhibition in experiment [3] (setting [7]) was 0%; in experiment [3] (setting [8]), 1%; in experiment [3] (at 50.0 µM) it was 99.2% (active); in experiment [4] (setting [7]), -3%; in experiment [4] (setting [8]), 6%; in experiment [4] (at 50.0 µM), 98.5% (active). The growth inhibition was -1% in experiment [5] (setting [7]); -6% in experiment [5] (setting [8]); 99.6% (active) in experiment [5] (at 50.0 µM); 1% in experiment [6] (setting [7]); 3% in experiment [6] (setting [8]); 97.5% (active) in experiment [6] (at 50.0 µM).
For the molecule `COc1cc(OC)c(SSCCCCS(=O)O)c(OC)c1`, the growth inhibition in experiment [1] (setting [7]) is 0%; in experiment [1] (setting [8]), 14%; in experiment [1] (at 50.0 µM) it was 10.6%; in experiment [2] (setting [7]) it was 1%; in experiment [2] (setting [8]), 44%; in experiment [2] (at 50.0 µM) it was 21.5%. The growth inhibition in experiment [3] (setting [7]) is 11%; in experiment [3] (setting [8]), 55%; in experiment [3] (at 50.0 µM), 41.5%; in experiment [4] (setting [7]) it was -13%; in experiment [4] (setting [8]), 25%; in experiment [4] (at 50.0 µM) it was 44.7%. The growth inhibition is 7% in experiment [5] (setting [7]); 63% in experiment [5] (setting [8]); -26.2% in experiment [5] (at 50.0 µM); 1% in experiment [6] (setting [7]); 36% in experiment [6] (setting [8]); 40.8% in experiment [6] (at 50.0 µM).

The record behind these values is PubChem BioAssay (NCI).
